From the supplement of paper PMC10849652
Of roughly 8,800 targets only a part is listed; those with a hit were picked by preference. About 0.5% of all pairs of compound and target were hits.

compound: Cc1cn(-c2cc(NC(=O)c3ccc(C)c(Nc4nccc(-c5cccnc5)n4)c3)cc(C(F)(F)F)c2)cn1 [nilotinib]; test: log2 fold change, soluble protein after heating vs DMSO (PISA); higher = thermal stabilisation; K562 lysate, 10 uM; active = over 0.2 and 3.5 SD of the protein, either way, in both replicates (recomputed)
Procedure, shortened: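 A 30 min treatment with 10 μM compound was applied to crude K562 extract at 1 mg/mL protein in PBS pH 7.4 with 1 mM MgCl2. Heating for 3 min spanned 48°C-58°C, after which aliquots were pooled, adjusted to 0.5% NP-40 at 4°C and spun at 21,000xg for 90 min. TMTpro 16plex LC-MS/MS of the supernatant, with channel sums equalised, gave values recorded as log-two fold change in thermal stability against solvent controls, from duplicates.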

Sequence of UniProt Q8NEC7 (Q8NEC7 whole entry, looked up): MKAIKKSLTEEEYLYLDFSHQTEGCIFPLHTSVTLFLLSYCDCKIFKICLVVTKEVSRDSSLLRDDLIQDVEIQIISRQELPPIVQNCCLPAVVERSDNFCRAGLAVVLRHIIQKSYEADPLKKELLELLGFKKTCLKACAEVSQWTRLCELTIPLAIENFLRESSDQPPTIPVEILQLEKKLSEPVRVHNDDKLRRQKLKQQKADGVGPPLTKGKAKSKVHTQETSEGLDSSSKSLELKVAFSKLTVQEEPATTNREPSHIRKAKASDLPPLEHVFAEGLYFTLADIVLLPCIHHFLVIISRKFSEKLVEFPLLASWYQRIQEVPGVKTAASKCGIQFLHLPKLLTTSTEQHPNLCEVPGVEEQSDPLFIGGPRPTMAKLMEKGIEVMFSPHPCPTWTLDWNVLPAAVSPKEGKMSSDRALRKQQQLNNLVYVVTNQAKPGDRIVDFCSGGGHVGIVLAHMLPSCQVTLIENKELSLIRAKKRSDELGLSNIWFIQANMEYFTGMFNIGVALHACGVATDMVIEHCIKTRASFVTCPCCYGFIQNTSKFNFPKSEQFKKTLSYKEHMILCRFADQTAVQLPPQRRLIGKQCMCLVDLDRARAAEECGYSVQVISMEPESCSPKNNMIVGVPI
Sequence of UniProt Q9H0C8 (Q9H0C8 whole entry, looked up): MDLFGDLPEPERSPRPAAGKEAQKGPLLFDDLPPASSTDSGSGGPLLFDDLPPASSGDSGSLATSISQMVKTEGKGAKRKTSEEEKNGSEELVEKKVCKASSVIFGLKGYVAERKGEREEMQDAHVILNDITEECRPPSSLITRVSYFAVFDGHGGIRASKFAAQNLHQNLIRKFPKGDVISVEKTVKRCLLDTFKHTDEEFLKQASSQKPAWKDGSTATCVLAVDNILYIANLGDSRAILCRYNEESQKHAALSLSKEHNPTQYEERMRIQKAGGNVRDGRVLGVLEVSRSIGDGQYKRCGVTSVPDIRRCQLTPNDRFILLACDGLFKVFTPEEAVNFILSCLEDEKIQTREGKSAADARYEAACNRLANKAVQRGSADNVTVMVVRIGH
Sequence of UniProt Q9BXW7 (Q9BXW7 whole entry, looked up): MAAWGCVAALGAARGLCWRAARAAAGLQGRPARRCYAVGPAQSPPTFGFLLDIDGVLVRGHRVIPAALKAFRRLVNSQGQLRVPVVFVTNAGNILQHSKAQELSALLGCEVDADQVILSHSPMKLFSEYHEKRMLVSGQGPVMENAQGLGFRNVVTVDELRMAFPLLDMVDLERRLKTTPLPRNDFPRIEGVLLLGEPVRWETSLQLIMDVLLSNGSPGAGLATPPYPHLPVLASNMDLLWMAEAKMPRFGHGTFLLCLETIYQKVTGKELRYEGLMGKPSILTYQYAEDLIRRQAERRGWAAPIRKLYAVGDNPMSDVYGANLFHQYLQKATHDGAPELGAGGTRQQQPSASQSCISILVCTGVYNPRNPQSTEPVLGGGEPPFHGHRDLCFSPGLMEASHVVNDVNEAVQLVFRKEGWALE
Sequence of UniProt Q7Z4V5 (Q7Z4V5 whole entry, looked up): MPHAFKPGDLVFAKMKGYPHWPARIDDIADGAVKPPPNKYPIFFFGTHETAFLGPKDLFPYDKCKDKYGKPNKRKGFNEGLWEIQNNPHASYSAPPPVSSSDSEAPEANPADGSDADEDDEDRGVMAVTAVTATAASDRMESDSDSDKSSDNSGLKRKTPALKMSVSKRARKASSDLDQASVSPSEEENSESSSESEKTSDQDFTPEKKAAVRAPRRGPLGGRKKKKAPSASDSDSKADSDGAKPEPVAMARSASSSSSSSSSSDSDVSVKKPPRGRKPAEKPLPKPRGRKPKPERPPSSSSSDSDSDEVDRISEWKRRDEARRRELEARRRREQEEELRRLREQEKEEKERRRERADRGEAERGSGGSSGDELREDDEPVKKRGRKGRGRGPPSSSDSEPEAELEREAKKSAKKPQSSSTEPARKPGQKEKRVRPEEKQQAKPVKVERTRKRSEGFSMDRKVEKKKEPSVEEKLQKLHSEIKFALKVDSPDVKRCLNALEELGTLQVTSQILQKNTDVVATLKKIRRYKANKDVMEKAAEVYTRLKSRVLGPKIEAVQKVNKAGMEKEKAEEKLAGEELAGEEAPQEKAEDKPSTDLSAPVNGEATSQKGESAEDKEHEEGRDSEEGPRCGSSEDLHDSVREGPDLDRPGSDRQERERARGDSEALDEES
Sequence of UniProt P20839 (P20839 whole entry, looked up): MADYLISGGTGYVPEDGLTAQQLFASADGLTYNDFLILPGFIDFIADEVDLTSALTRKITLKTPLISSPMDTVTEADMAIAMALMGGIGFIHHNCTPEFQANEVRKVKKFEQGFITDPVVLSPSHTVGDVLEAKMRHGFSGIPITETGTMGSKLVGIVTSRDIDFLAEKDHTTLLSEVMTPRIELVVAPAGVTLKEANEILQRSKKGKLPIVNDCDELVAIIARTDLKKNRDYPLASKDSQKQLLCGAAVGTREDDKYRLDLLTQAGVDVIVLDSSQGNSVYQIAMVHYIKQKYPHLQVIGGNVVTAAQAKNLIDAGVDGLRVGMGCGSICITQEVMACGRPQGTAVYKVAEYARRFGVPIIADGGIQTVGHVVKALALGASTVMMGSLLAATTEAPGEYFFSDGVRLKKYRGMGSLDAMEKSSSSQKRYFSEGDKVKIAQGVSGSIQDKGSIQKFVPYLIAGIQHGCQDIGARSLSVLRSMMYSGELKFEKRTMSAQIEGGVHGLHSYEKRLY
Sequence of UniProt P15104 (P15104 whole entry, looked up): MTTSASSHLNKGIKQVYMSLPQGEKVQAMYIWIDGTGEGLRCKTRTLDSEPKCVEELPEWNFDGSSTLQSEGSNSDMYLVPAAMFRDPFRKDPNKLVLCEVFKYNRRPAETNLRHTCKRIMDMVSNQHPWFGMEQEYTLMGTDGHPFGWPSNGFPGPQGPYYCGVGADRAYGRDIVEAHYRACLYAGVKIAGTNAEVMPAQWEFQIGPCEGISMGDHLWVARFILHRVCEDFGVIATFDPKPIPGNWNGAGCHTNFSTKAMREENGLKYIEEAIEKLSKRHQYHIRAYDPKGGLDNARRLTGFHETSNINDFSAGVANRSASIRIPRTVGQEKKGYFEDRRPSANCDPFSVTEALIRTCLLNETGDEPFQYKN
Sequence of UniProt Q14687 (Q14687 whole entry, looked up): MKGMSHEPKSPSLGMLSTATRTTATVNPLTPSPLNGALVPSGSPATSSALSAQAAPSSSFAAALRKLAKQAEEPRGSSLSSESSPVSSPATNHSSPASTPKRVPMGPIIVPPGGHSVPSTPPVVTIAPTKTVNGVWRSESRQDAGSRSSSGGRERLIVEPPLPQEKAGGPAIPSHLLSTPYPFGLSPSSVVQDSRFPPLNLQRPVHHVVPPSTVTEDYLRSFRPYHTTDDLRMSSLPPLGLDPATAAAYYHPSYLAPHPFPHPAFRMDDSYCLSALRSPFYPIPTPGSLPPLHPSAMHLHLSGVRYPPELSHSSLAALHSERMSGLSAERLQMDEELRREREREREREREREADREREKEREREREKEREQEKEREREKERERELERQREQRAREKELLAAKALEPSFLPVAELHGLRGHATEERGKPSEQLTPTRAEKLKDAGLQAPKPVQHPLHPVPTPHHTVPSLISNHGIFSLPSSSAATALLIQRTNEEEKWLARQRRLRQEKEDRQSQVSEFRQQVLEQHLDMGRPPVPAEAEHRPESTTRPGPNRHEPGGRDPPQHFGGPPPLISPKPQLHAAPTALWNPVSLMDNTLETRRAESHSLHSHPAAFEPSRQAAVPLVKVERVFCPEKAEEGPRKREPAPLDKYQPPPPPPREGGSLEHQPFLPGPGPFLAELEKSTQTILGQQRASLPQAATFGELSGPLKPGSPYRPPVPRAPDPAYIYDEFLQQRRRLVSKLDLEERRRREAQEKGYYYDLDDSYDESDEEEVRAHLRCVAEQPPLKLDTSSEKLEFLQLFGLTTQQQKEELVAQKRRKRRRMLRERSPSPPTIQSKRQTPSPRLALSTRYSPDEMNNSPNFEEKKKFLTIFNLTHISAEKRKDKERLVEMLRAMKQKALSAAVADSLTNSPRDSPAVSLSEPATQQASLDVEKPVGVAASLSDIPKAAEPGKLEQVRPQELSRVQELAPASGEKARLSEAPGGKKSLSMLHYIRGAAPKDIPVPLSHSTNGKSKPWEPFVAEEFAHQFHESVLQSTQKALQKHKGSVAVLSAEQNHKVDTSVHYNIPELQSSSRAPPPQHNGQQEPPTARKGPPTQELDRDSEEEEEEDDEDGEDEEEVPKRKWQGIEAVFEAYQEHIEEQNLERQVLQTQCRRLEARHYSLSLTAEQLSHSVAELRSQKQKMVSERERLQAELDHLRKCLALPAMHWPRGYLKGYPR
Sequence of UniProt O15379 (O15379 whole entry, looked up): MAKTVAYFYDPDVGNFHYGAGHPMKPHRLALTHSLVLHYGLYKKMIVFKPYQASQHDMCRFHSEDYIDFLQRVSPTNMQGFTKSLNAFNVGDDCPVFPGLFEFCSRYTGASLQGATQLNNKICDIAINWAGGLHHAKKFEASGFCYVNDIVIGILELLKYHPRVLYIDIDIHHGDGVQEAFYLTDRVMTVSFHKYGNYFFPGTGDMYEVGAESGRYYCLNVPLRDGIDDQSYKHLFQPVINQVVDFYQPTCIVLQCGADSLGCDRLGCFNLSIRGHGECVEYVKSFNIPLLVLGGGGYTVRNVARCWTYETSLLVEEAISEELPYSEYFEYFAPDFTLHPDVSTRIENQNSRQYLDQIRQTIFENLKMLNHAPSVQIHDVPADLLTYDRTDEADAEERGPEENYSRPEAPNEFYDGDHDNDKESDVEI
Sequence of UniProt P09211 (P09211 whole entry, looked up): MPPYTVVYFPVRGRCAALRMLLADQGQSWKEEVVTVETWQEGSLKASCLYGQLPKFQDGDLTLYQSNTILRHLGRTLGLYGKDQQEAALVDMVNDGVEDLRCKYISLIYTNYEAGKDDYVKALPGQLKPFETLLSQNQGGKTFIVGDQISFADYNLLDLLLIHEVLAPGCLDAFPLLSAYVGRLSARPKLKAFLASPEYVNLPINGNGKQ

log2 fold change, inactive:
HDGFL2 isoform 2 (UniProt Q7Z4V5) -0.005
HNRNPLL (UniProt Q8WVV9) -0.031
HDAC3 (UniProt O15379) -0.079
IMPDH1 isoform 6 (UniProt P20839) 0.008
HDHD5 (UniProt Q9BXW7) 0.157
KDM6A (UniProt O15550) 0.009
ILKAP (UniProt Q9H0C8) 0.023
IRF2BPL (UniProt Q9H1B7) 0.001
GSTP1 (UniProt P09211) 0.006
GLUL (UniProt P15104) -0.008
GSE1 (UniProt Q14687) -0.017
GSTCD (UniProt Q8NEC7) 0.039
HMGN4 (UniProt O00479) 0.049
